Screens: PubChem, National Center for Advancing Translational Sciences (NCATS)
In the library only some 1.5% were active in any assay of this set; here they are far more common.
KAT2A inh – inhibitors of human GCN5L2 histone acetyltransferase | Q92830 | GCN5L2 HAT assay, ThioGlo1 CoA-SH fluorescence | Potency, µM (top dose mostly 58.9 µM), inactives show top-dose activity change, negative = inhibition, hits mostly inhibitors | 0.21% of 390,000 active | AID 504327; note: potency is the fitted concentration of half-maximal effect
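Titration-based screen in which CoA formation is detected via maleimide probe ThioGlo1 (50uM) turning fluorescent on thiol reaction; substrates H3(1-25) 75uM and acetyl-CoA 70uM, GCN5L2 20nM, 20 min incubation at room temperature.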
APEX1 inh – APE1 (human) endonuclease inhibition. 0.35% of 350,000 active. recombinant APE1, TAMRA/BHQ-2 abasic DNA cleavage fluorescence. Potency, µM (top dose mostly 65.8 µM), for inactives: at the highest dose activity change, negative = inhibition, most hits filed as inhibitors;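 note: potency is the fitted concentration of half-maximal effect; plate controls were vehicle for no effect and reference inhibitor for full effect; nearly all actives have a fitted effect of over 55% in size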
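Kinetic fluorescence read (525 ex/598 em nm, three reads 60 s apart) of AP-site incision; signal = third minus first read. Enzyme 0.75 nM, dual-labelled THF duplex 50 nM, compound preincubation 15 min RT.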
FEN1 inhibitor – blocks human flap endonuclease 1. Potency, µM (top dose mostly 114 µM), for inactives: at the top dose activity change, negative = inhibition, usual class: inhibitors. Recombinant FEN1 flap cleavage, fluorescence, 15 min. 0.35% of 390,000 active; note: potency is the fitted concentration of half-maximal effect; nearly all actives have a fitted effect of over 65% in size
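Steps: FEN1 (10 nM) dispensed; compound added by pin tool; 15 min at room temperature; substrate added to 50 nM final; reads at 0 min and 15 min; data normalized and fitted (four-parameter Hill).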
BLM inh – inhibitors of human Bloom syndrome helicase BLM; P54132; recombinant BLM DNA unwinding, fluorescence dequenching; Potency, µM (titrated, usually from 56.1 µM), without a hit: at the top dose activity change, negative = inhibition, hits mostly inhibitors; 0.2% of 350,000 active; AID 2528;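 note: potency is the fitted concentration of half-maximal effect; plate controls were vehicle for no effect and no enzyme for full effect; nearly all actives have a fitted effect of over 35% in size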
PI5P4Ka inh – PI5P4K alpha (human) kinase inhibition. PI5P4Kalpha enzyme, ADP-Glo luminescence, 60 min; active compounds read low. max response, %. P48426. AID 652105. 1.2% of 330,000 active; active = max response of -50% or lower; inconclusive = between -30% and -50%; inactive = -30% or higher; note: value at the top dose of about 77 µM
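ADP-Glo luminescence end-point read after a 60 min room-temperature kinase reaction of PI5P4Kalpha plus substrate, initiated with ATP at 5 microM final. Buffer: 0.038 M HEPES pH 7.4, EGTA, 0.1% CHAPS, 5% DMSO.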
RECQ1 helicase – inhibitors of human RECQ1 DNA helicase | RECQ1 DNA unwinding, red fluorescence kinetic read | Potency, µM (highest dose often 57.3 µM), for inactives: top-dose activity, negative = inhibition, usual class: inhibitors | 0.54% of 240,000 active | AID 2549;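 note: potency is the fitted concentration of half-maximal effect; plate controls were vehicle for no effect and no enzyme for full effect; nearly all actives have a fitted effect of over 30% in size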
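RECQ1T1 50 nM; forked duplex (20 bp + 30-nt ss tails) 200 nM, ATP 2 mM final; pH 8.0, 2 mM MgCl2, 2.5 ug/ml poly(dI-dC); 15 min compound preincubation; discontinuous kinetic read over 2 h at RT.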
Active calls of the source: *; i = inactive; ? = inconclusive; · = not tested or not shown; ! = not confirmed by another sample. Unless noted, calls come from the whole dose curve; as a rule, active = well fitted curve in the direction sought with a large enough effect; inconclusive = small, poorly fitted or top-dose-only effect, or another doubt; inactive = no such curve, though single readings can be large; an effect the other way counts as inactive or inconclusive. Unless noted, % is set by controls: 0 for no effect and ±100 for the full control effect.

SMILES	KAT2A inh	APEX1 inh	FEN1 inhibitor	BLM inh	PI5P4Ka inh	RECQ1 helicase
O=c1ccc2c(OCCCCOc3ccccc3)c3ccoc3cc2o1	-5%	-11%	·	-2%	·	-19%
C1=Cc2ccccc2/C1=C\c1cccc(/C=C2\C=Cc3ccccc32)c1	·	·	35µM*	·	·	·
CC1(C)CC2CC(C)(CN2C(=O)COC(=O)c2ccc(O)cc2O)C1 (stereo not drawn)	1%	11µM*	-8%	·	-1	·
N#Cc1c(-c2ccco2)c2c([nH]c1=S)CCCC2	?	11%	7%	?	-78*	i
O=S(=O)(NCC(c1ccco1)N1CCN(c2ccc(F)cc2)CC1)c1cc(F)ccc1F (stereo not drawn)	-13%	·	-4%	-6%	·	·
CC(C)CCCC(C)CCCC(C)CCCCC(C)CCCC(C)CCCC(C)C (stereo not drawn)	-9%	·	·	-8%	·	·
c1ccc2sc(N3CCOCC3)nc2c1	-11%	8%	-3%	1%	·	4%
Brc1ccc(C2Nc3cccc4cccc(c34)N2)o1	-10%	?	28µM*	-1%	·	?
N#Cc1c(-c2cccc(Br)c2)cc(-c2ccco2)[nH]c1=O	-24%	-1%	4%	?	-62*	?
CC(c1ncncc1F)[C@](O)(Cn1cncn1)c1ccc(F)cc1F (stereo partly drawn)	0%	·	·	-6%	·	·
COc1ccc(C2CC(=O)c3c(O)cc(O)cc3O2)cc1O (stereo not drawn)	-11%	-2%	11%	0%	-22	-10%
COC(=O)c1sc2ccccc2c1NC(=O)c1ccc(S(=O)(=O)N2CCCC(C)C2)cc1 (stereo not drawn)	2%	-1%	1%	-2%	-1	3%
COC(=O)c1c(NC(=O)COC(=O)c2ccccc2O)sc2c1CCCCC2	-1%	6%	6%	0%	1	-2%
O=C1NN(c2ccccc2)C(=O)/C1=C/c1coc2ccccc2c1=O	-5%	5%	0%	-10%	-64*	-3%
O=C1NC(=S)S/C1=C\c1ccc(SCc2ccccc2)o1	-6%	?	79µM*	-1%	-77*	?
COc1c(O)cc2c(c1O)[C@@H]1O[C@H](CO)[C@@H](O)[C@H](O)[C@H]1OC2=O	-16%	8%	19%	-2%	1	·
Nc1[nH]c(=S)[nH]c(=O)c1N	·	·	8%	·	·	·
O=C(N/N=C/C=C\c1ccco1)c1cccs1	?	9%	-18%	18µM*	-27	-12%
Cc1c(-n2c(SCC(C)C)nc3ccccc3c2=O)c(=O)n(-c2ccccc2)n1C	1%	0%	2%	0%	8	i
CCOc1ccc(N2CSC3=C(C#N)C(c4ccco4)CC(=O)N3C2)cc1 (stereo not drawn)	?	32µM*	-4%	?	·	?
CN=C1S/C(=C\c2ccc(O)c(OC)c2)C(=O)N1C	·	·	-16%	·	6	·
CC(=O)C1=C(c2ccccc2)NC(=O)NC1c1ccc(O)c(O)c1 (stereo not drawn)	-4%	40µM*	-17%	-8%	-14	-3%
COc1ccc(-n2c(=O)c(-c3cccc(F)c3)nc3cncnc32)cc1	-8%	-2%	·	0%	·	i
COCCNC(=O)/C(C#N)=C/c1cc(Br)c(O)c(OC)c1	-4%	1%	-5%	-2%	?	-4%
CCCCCCCCCCCCCCCC(=O)C1=C(O)C(CO)OC1=O (stereo not drawn)	11µM*	?	·	·	·	35µM*
SMILES	KAT2A inh	APEX1 inh	FEN1 inhibitor	BLM inh	PI5P4Ka inh	RECQ1 helicase
COc1cc2c(NC3CCN(C)CC3)nc(N3CCCCC3)nc2cc1OCCOCCN1CCCC1	·	·	20µM*	·	·	·
CCOC(=O)Nc1cc2c(c(N)n1)N=C(c1ccccc1)CN2	·	·	?	·	-68*	·
CCN(CC)C1=CC2=CC(=C(C#N)C#N)CCC2CC1 (stereo not drawn)	0%	1%	?	-29%	-8	11%
COc1cc(OC)c(OC)cc1/C=N/Nc1ncnc2c1[nH]c1ccccc12	-21%	4%	-3%	22µM*	-12	-1%
N#CC(=C(O)COC(=O)Cc1c[nH]c2ccccc12)c1nc2ccccc2[nH]1	·	·	-10%	·	-54*	·
CCN(CC)CCNC(=O)c1c(C)[nH]c(/C=C2\C(=O)Nc3ccc(F)cc32)c1C	0%	·	·	37%	·	·
COC(=O)c1ccc(-c2ccc(/C=N/NC(=O)Cc3nnc(N)s3)o2)cc1	-19%	-12%	-12%	-8%	-56*	i
CCN(CC)c1ccc2c(-c3ccc(S(=O)(=O)O)cc3S(=O)(=O)[O-])c3ccc(=[N+](CC)CC)cc-3oc2c1	?	27µM*	?	25µM*	-51*	·
Cc1ccccc1NC(=O)c1ccc2c(c1)C(=O)N(CC(C)C)C2=O	-9%	2%	1%	-1%	-2	·
Cc1nnc(SCc2nc3sc(C(=O)O)c(C)c3c(=O)[nH]2)s1	?	?	?	-11%	-62*	9%
O=C(OCCN1CCOCC1)c1cccnc1	1.1µM*!	4%	-5%	-2%	·	-6%
Nc1ccc(N2CCN(c3ccc(F)cc3)CC2)cc1	-1%	10%	14%	0%	1	i
CCCCCC(CC)COC(=O)CC(C(=O)OCC(CC)CCCC)S(=O)(=O)O (stereo not drawn)	·	·	·	-29%	·	·
Cc1ccc(C(=O)NCC(c2ccc3c(c2)OCO3)N2CCN(c3ccc(F)cc3)CC2)cc1 (stereo not drawn)	0%	·	-1%	-6%	·	·
O=C(NCc1ccco1)c1ccc(S(=O)(=O)N2CCCCC2)cc1	-1%	6%	-14%	-1%	-2	-6%
O=c1c2ccccc2sc2ccc(NCCCN3CCOCC3)cc12	·	·	45µM*	·	0	·
Cc1ccc2nc(SCC(=O)N3CCN(C(=O)c4ccco4)CC3)[nH]c2c1	21%	0%	-7%	-5%	-10	-4%
O=C(COC(=O)c1ccccc1Oc1ccccc1)Nc1ccc(Br)cc1	·	·	14%	·	·	·
Cc1nn(C)c(C)c1/C=C1/SC(=S)NC1=O	-6%	8%	-1%	-2%	-78*	13%
Cc1cc(C)nc(N/N=C/c2sccc2C)n1	-18%	7%	-4%	-4%	-53*	i
N#CC(C#N)=C1C=C2C=C(N3CCCCC3)CCC2CC1 (stereo not drawn)	-3%	9%	?	-21%	1	28µM*
CN1CCN(c2ccnc(N(C)CCCCCCN)n2)CC1	·	·	2%	·	·	·
CN1C(=O)NC2(O)C(=O)c3ccccc3C12O (stereo not drawn)	-4%	-1%	-4%	0%	-51*	-3%
